Bead autofluor = flagged as autofluorescent in microsphere protease counterscreen; compound autofluorescence counterscreen, microsphere flow cytometry; hits give high values; fluorescence intensity (no concentration beside the values); 360,000 compounds, 3.1% hits; AID 624483; in the data active = fluorescence intensity above about 16000; inconclusive = no clear call, values can overlap the other calls
BoNT-A LC inh2 = BoNT A light chain protease inhibition; multiplex microsphere protease substrate cleavage, flow cytometry; inhibition, % at 10 µM; 360,000 compounds, 0.17% hits; AID 588499; also: plate controls were buffer without enzyme for full effect and enzyme alone for no effect
SSB-PriA inh = inhibitors of Klebsiella pneumoniae PriA binding to SSB C-terminal tail | 430,000 compounds, 0.6% hits | inhibition, % at 33 µM | AID 1272365 | AlphaScreen SSBct-PriA binding, biotinylated peptide; in the data active = inhibition mostly above about 37%, no sharp cut-off; inactive = mostly below about 20%;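 also: plate controls were negative control peptide for no effect and reference peptide for full effect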
BoNT F protease = blocks Botulinum neurotoxin F light chain protease | Multiplex microsphere protease cleavage assay, flow cytometry | inhibition, % at 10 µM | AID 588497 | 360,000 compounds, 0.22% hits; in the data active = inhibition above about 35%, passing the limit was not always enough; inconclusive = no clear call, values can overlap the other calls; also: plate controls were buffer without enzyme for full effect and enzyme alone for no effect
MazEF act = increases E. coli MazEF RNase cleavage of RNA; P0AE70; FAM/BHQ RNA-DNA oligo cleavage fluorescence, 5 h; activation, % at 20 µM; 350,000 compounds, 0.32% hits; in the data active = activation above about 50%
Anthrax LF prot = anthrax lethal factor protease inhibition; 360,000 compounds, 0.12% hits; P15917; inhibition, % at 10 µM; AID 588501; multiplex microsphere protease cleavage assay, LF; also: plate controls were buffer without enzyme for full effect and enzyme alone for no effect
Target sequence (P15917 whole entry, looked up): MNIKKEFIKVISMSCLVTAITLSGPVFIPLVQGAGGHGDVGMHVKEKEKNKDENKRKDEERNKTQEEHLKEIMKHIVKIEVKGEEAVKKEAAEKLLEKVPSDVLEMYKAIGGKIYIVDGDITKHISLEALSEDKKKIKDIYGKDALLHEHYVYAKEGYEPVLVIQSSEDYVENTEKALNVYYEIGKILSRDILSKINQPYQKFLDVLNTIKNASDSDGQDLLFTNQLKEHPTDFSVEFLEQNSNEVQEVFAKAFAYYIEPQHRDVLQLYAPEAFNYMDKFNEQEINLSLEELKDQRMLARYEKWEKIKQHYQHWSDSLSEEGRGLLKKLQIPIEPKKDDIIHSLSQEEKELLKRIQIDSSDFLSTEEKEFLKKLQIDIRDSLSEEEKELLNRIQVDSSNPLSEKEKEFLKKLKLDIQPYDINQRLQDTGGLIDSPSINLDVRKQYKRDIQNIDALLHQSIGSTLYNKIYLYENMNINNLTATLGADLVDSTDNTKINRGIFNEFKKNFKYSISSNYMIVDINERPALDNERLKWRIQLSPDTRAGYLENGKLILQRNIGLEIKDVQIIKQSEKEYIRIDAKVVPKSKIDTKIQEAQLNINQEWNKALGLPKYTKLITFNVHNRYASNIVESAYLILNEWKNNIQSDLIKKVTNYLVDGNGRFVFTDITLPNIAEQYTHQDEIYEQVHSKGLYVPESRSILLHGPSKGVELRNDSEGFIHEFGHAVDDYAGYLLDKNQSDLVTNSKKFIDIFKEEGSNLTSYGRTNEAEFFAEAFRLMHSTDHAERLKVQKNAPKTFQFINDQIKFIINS
The depositor's hits bear a star; i = inactive; ? = inconclusive; · = not tested or not shown. Sampled rows, rich in hits. Any-hit rate of the full collection: about 3.3%. Rule as the data show it, unless noted: active = inhibition above about 30%; inconclusive = no clear call, values can overlap the other calls; inactive = below that.

SMILES	Bead autofluor	BoNT-A LC inh2	SSB-PriA inh	BoNT F protease	MazEF act	Anthrax LF prot
Cc1ccc2nc(NC(=O)COC(=O)c3ccc(Br)o3)sc2c1	3653	0	-4	11	0	-3
Cc1c(NC(=S)/C=C2\N(C)c3ccccc3C2(C)C)c(=O)n(-c2ccccc2)n1C	19375*	4	3	7	-4	-4
Cc1ccc(S(=O)(=O)NCCCCCCNS(=O)(=O)c2ccc(C)cc2)cc1	3750	0	·	-2	2	0
Cc1ccc(CN2CCN(N=Cc3cccc([N+](=O)[O-])c3)CC2)cc1	·	·	13	·	·	·
CC(C)Cc1nnc(-c2cc3ccccc3n2CC(=O)Nc2ccc(OC(F)(F)F)cc2)o1	·	·	2	·	·	·
O=C(O)c1ccc(COc2ccc(C=NNC(=O)c3cccs3)cc2)cc1	·	·	-13	·	·	·
O=C(Nc1ccc(Cl)cc1)N1CCC(c2nc(-c3cccs3)no2)CC1	24323*	?	-22	-2	-2	-3
CC(C)C(=O)Nc1ccc2c(c1)nc(CCN1CCN(C)CC1)n2C	24142*	-2	-9	-5	-2	-2
O=C(CCc1ccccc1F)N(Cc1ccoc1)Cc1cccs1	·	·	-20	·	·	·
Cc1c(C(C)(C)C)c(C=S)n2ccccc12	21631*	?	6	-8	9	-6
Cc1nnsc1C(=O)Nc1cc(OCc2ccc3c(c2)OCO3)ncn1	·	·	-11	·	·	·
Cn1nc(CNS(=O)(=O)/C=C/c2ccccc2)cc1-c1ccco1	·	·	11	·	·	·
CCC(C)NS(=O)(=O)c1ccc(S(=O)(=O)N2CCCC3(CCCCC3)C2)cc1 (configuration not stated)	21732*	2	-7	0	-1	-5
COc1ccc(C2C(C(=O)O)CC(=O)N2C2CCCCC2)cc1 (configuration not stated)	20476*	?	-10	2	2	1
CCS(=O)(=O)NCCOc1cc(N2CCCCC2)ncn1	·	·	-16	·	·	·
Cc1cc(C(=O)CSc2nnc(-c3ccccc3F)o2)c(C)n1Cc1cccs1	20558*	0	-7	0	-2	-1
COc1ccc(/C=N/n2c(C)nc3sc(C)c(C)c3c2=O)cc1	3518	8	i	38*	-22	?
Clc1cc2c(c3ncccc13)OCN(Cc1cccnc1)C2	·	·	101*	·	·	·
Cc1cc(-c2csc(NC(=O)c3cc4ccccc4o3)n2)c(C)n1C	23885*	0	2	-3	11	7
O=C(NCC1(c2cccs2)CCOCC1)C1CCC1	·	·	-7	·	·	·
CCOC(=O)C1=C(Cc2ccc(F)cc2)C(=O)c2ccccc2C1=O	23756*	5	25	-14	-12	-14
O=C(NC1CC1)c1cccc2c1C(=O)c1ccc(N3CCC(Cc4ccccc4)CC3)cc1S2(=O)=O	4605	11	-10	16	-416	16
O=C(Nc1nc(-c2ccccn2)cs1)c1cc(S(=O)(=O)N2CCOCC2)ccc1Cl	·	·	116*	·	·	·
COc1ccc2c(c1)CCc1c(C(=O)NCCCn3ccnc3)noc1-2	22596*	1	11	0	6	-2
COc1ccc(C(F)(F)F)cc1NC(=O)CSc1ccc(NC(C)=O)nn1	·	·	-11	·	·	·
SMILES	Bead autofluor	BoNT-A LC inh2	SSB-PriA inh	BoNT F protease	MazEF act	Anthrax LF prot
COC(=O)c1[nH]c(C)c(C(O)=C2C(=O)C(=O)N(Cc3cccnc3)C2c2cccnc2)c1C (configuration not stated)	·	·	-16	·	·	·
O=C(COC(=O)[C@H](Cc1c[nH]c2ccccc12)NC(=O)c1ccc(Cl)cc1)Nc1ccc2c(c1)OCO2	21349*	3	26	2	10	-3
Cc1csc(CN2CCN(C(=O)COc3ccc(Cl)cc3Cl)CC2)n1	·	·	-12	·	·	·
CC(C)(C)NC(=O)CSc1nc(-c2ccccc2)c(-c2ccccc2)[nH]1	23364*	0	19	0	-6	-13
O=C(CC12CC3CC(CC(O)(C3)C1)C2)Nc1nc(-c2ccccn2)cs1	·	·	97*	·	·	·
CCOc1ccc(C(=O)N2CCN(c3nc(C)cc(Nc4ccc(C)cc4)n3)CC2)cc1OCC	·	·	-4	·	·	·
Cc1ccccc1-c1nc(CN2CCCC(C(=O)NCCCN3CCOCC3)C2)c(C)o1 (configuration not stated)	24221*	0	5	0	5	0
O=C(CN1C(=O)CCC1=O)NCc1ccc(C(=O)c2ccco2)s1	·	·	-10	·	·	·
COc1ccc(-n2c(COc3ccc(C)cc3)nnc2SCc2ccc(C#N)cc2)cc1	19083*	1	-6	-1	-7	-2
Cc1ccc(N=Nc2c(O)n(CN3CCOCC3)c3ccccc23)cc1	7064	-1	2	-9	57*	-4
CCc1ccc2[nH]c(=O)c(C(c3nnnn3Cc3ccccc3)N3CCOCC3)cc2c1 (configuration not stated)	21543*	?	0	0	-2	-3
O=C(COC(=O)c1ccccc1C(=O)c1ccc(Cl)c([N+](=O)[O-])c1)NC1CCCCCC1	23481*	-1	-5	-1	-8	0
COc1ccccc1N1CCN(Cc2cc(C)c(C)cc2O)CC1	4690	-1	4	-18	5	-4
CCOc1ccccc1N1CC(C(=O)NCCc2ccc(S(N)(=O)=O)cc2)CC1=O (configuration not stated)	20308*	1	-2	-2	-2	-2
CC(C)(C)c1ccc(NC(=O)NCC[C@H](O)c2cccs2)cc1	·	·	-11	·	·	·
O=C1CCCN1c1ccc(CSc2n[nH]c(=O)c3cc(-c4ccc(F)cc4)nn23)cc1	·	·	-5	·	·	·
COc1ccccc1-c1cnn2c(Nc3ccc(C)c(Cl)c3)cc(C)nc12	·	·	-42	·	·	·
CN(C)c1oc(-c2ccc(OCc3ccccc3)cc2)nc1C#N	2356	0	3	-3	-5	-6
Cn1c(=O)c(/C=C/c2ccc3c(c2)OCO3)nc2ccccc21	·	·	-6	·	·	·
Cn1cc(CC(=O)O)c2ccccc21	·	·	-14	·	·	·
Cc1ccc(S(=O)(=O)N2CCCc3cc(NC(=O)c4cccc(Br)c4)ccc32)cc1	·	·	-8	·	·	·
O=C(CCc1ccccc1Br)NCC1(c2cccs2)CCOCC1	·	·	-35	·	·	·
COc1ccc2cc3cc(C(=O)NCCCN4CCOCC4)oc3nc2c1	2791	0	-13	-19	4	-3
Cn1cccc1Cc1nnc(SCC(=O)Nc2ccc3c(c2)OCO3)n1-c1ccc(Cl)cc1	·	·	87*	·	·	·
CCn1c(SCc2nnc(-c3ccccc3)o2)nnc1-c1ccc(S(=O)(=O)N2CCCC2)cc1	23063*	-1	-5	-3	7	0
NCCc1nnc(SCc2ccccc2Cl)o1	3185	8	-7	45*	-23	?
CCCCNc1c([N+](=O)[O-])cc(C(=O)O)cc1[N+](=O)[O-]	7355	0	-1	-6	8	-1
CC(=O)NC1(C(F)(F)F)N=C(c2ccccc2)NC1=O (configuration not stated)	2294	1	-12	-4	1	1
CCOc1ccc(C(=O)N2CCO[C@H](c3ccccc3)C2)cc1OCC	·	·	5	·	·	·

Compound activity as filed in PubChem BioAssay.
